According to the supplement of paper PMC13392028:
Whole data set: some 4,100 sequences, median “RBNS R-value (6-mer enrichment in protein-bound RNA vs input library)” near 0.99, cut for the highest 2% near 1.4. This excerpt belongs to a sample that is enriched for the highest values.

System: PfIESI-1 RRM domain (Plasmodium falciparum ortholog aa 875-1232, GST fusion)
Test: RBNS R-value (6-mer enrichment in protein-bound RNA vs input library) (ratio); higher = stronger binding preference; the methods of the paper give 50 / 100 / 500 nM protein instead
Method in brief: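 Using the Burge lab pipeline, the R-value was computed as the enrichment of each motif in bead-bound RNA compared with input. The motifs were 6-mers, from a single replicate. RNA came from a random 40-mer in vitro transcribed library incubated at room temperature with E. coli-expressed, purified GST-tagged RNA-recognition-motif regions of orthologues from three Plasmodium species, captured on glutathione magnetic agarose beads and washed three times before reverse transcription and MiSeq sequencing alongside the input.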

Sequence	RBNS R-value (protein concentration: 250 nM)	RBNS R-value (protein concentration: 500 nM)	RBNS R-value (protein concentration: 1000 nM)
AGAUGA	1.49	1.55	1.34
CUAUCU	0.826	0.759	0.772
GAUGCA	1.39	1.42	1.29
AGAGUC	1.01	1.03	1.05
CCAUGU	0.923	0.903	0.916
UCGGCU	0.925	0.885	0.937
GCCCGC	1.24	1.09	1.2
GAGAAU	1.43	1.5	1.37
UCCCGA	1.2	1.12	1.14
AAAGGG	1.07	1.12	1.12
CCGAUG	1.38	1.35	1.29
CAUCUC	0.925	0.891	0.96
AGAGAA	1.34	1.48	1.37
AGAAAA	1.27	1.48	1.35
GGCACC	1.38	1.2	1.29
AGAUAA	0.975	1.11	1.02
CUCAGG	1.03	1.04	1.09
AGAUUU	1.17	1.26	1.16
GAGUCA	0.969	0.989	0.99
UGAGUG	1.07	1.11	1.06
GAAGAC	1.14	1.17	1.15
GAUGUG	1.53	1.65	1.36
GAUGGC	1.85	1.82	1.48
GAUUAG	1.3	1.4	1.25

Sequence	RBNS R-value (protein concentration: 250 nM)	RBNS R-value (protein concentration: 500 nM)	RBNS R-value (protein concentration: 1000 nM)
GACCCA	1.15	1.12	1.14
CCGCCA	1.08	0.99	1.06
AUUCGU	0.903	0.913	0.916
CAUUGC	0.987	0.973	0.976
AGAUGG	1.12	1.14	1.14
AGAUGC	1.18	1.17	1.14
ACGAUC	0.952	0.918	0.959
UGAUGG	2.48	2.56	1.9
GAUAGA	1.21	1.3	1.18
AUACUA	0.816	0.825	0.779
CCAAAU	0.978	1.04	0.995
AAGCGC	1.03	1.06	1.04
CGGAUG	1.03	0.978	1.02
AGAUAU	0.955	1.04	0.969
UCAUAC	0.811	0.758	0.768
UAUUCU	0.875	0.813	0.832
UAUUCA	0.803	0.794	0.796
UGCAAG	0.989	1.01	1.03
CCUUUA	0.814	0.763	0.779
UAAAAA	0.951	1.17	1.05
CGAUGC	1.26	1.22	1.18
GCCCUG	1.19	1.1	1.14
AGCUGU	0.94	0.939	0.951
UCUGAA	0.982	1.05	1.03

Sequence	RBNS R-value (protein concentration: 250 nM)	RBNS R-value (protein concentration: 500 nM)	RBNS R-value (protein concentration: 1000 nM)
GGUGAG	1.02	1.02	1.02
CUCACC	1.06	0.994	1.04
GUGAUU	1.83	2.01	1.61
UGAGAG	1.18	1.16	1.19
GCGGUA	0.985	0.954	1
CCCUGU	0.962	0.898	0.981
CCAACU	0.966	0.921	0.933
UUGAUG	2.95	3.14	2.32
ACCCGC	1.29	1.17	1.23
GCAGGU	1.01	0.998	1.07
GAUUAA	1.24	1.42	1.2
UUCUAC	0.96	0.873	0.911
GAGCGU	0.994	0.96	0.986
UAGCUA	0.902	0.926	0.903
UUUAAG	0.833	0.879	0.837
UUAGAA	0.943	1.05	0.999
CAUAUA	0.762	0.733	0.715
CAGGCA	1.07	1.06	1.07
AGUGAU	1.55	1.73	1.44
CAUGAA	0.967	1.05	1.01
CAUGCA	0.934	0.914	0.92
GAUGCU	1.34	1.37	1.24
GCAUCC	1.14	1.06	1.11
UCUUGA	1.3	1.32	1.25

Sequence	RBNS R-value (protein concentration: 250 nM)	RBNS R-value (protein concentration: 500 nM)	RBNS R-value (protein concentration: 1000 nM)
CUUAAG	0.818	0.849	0.846
GUGUGG	0.869	0.812	0.921
UGAUUU	3	3.23	2.3
UCCGUC	0.938	0.878	0.944
GCCCCU	1.04	0.964	1.02
UAUUAC	0.773	0.754	0.724
ACCUGC	1.09	1.03	1.07
UGAAAA	1.16	1.3	1.22
GAUUUU	1.78	1.92	1.53
UUGGGU	0.975	0.933	0.982
UACCUA	0.87	0.814	0.831
CUAGAG	1.1	1.1	1.09
CCACAA	0.988	0.991	1
UUUUGA	1.53	1.59	1.37
AGCGUA	0.911	0.94	0.898
UAAAAC	0.916	1.05	0.979
UGAGAC	1.16	1.17	1.15
ACCCGU	1.24	1.12	1.19
CUUUGU	0.825	0.805	0.863
GACACU	1.2	1.19	1.14
CGAUGU	1.13	1.16	1.09
CGAGGC	1.15	1.08	1.17
CCCAGG	1.27	1.21	1.27
AAAUAA	0.785	0.993	0.847

Sequence	RBNS R-value (protein concentration: 250 nM)	RBNS R-value (protein concentration: 500 nM)	RBNS R-value (protein concentration: 1000 nM)
CGAGUC	1.09	1.04	1.06
AAUUUG	1.08	1.18	1.11
UUAUAA	0.747	0.809	0.749
CCUCUA	0.848	0.783	0.823
GUGAAG	0.986	0.998	1.03
ACCGAA	1.07	1.11	1.09
CAGAGA	1.28	1.31	1.3
GCCUGA	1.45	1.4	1.32
UUGAGU	1	1.04	1.02
GCACCC	1.5	1.26	1.33
AAAAAC	1.13	1.3	1.2
ACCCGG	1.44	1.25	1.32
AGAUUC	1.19	1.22	1.17
CGAUCG	0.905	0.881	0.937
UAUGAC	0.947	0.945	0.924
GAUUCG	1.43	1.44	1.31
ACAACG	0.949	0.979	0.966
CGUAAA	0.871	0.956	0.929
GAUGUA	1.25	1.39	1.2
AUGAGC	1.14	1.16	1.1
CAACUU	0.893	0.889	0.886
